Screening data: PubChem, National Center for Advancing Translational Sciences (NCATS)
TDP1 cell CPT: qHTS for Inhibitors of human tyrosyl-DNA phosphodiesterase 1 (TDP1): qHTS in cells in presence of CPT | chicken DT40 Tdp1-/-;hTDP1 cells + 20 nM CPT, ATP luminescence, 48 h | Potency, µM (titrated, usually from 46.2 µM), for inactives: at the highest dose activity change, negative = growth inhibition, hits mostly inhibitors | 420,000 tested, 12% active | AID 686979, 2013; note: potency is the fitted concentration of half-maximal effect; nearly all actives have a fitted effect of over 55% in size
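Chicken DT40 Tdp1-/- cells stably complemented with human TDP1 were seeded at 400 cells/well in medium containing 20 nM camptothecin, exposed to pin-transferred compounds, and grown at 37 °C for at least 48 hr. Viability was read as ATP luminescence.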
ELG1 DNA repair: qHTS screen for small molecules that inhibit ELG1-dependent DNA repair in human embryonic kidney (HEK293T) cells expressing luciferase-tagged ELG1 | HEK293T ELG1-luciferase reporter, luminescence, 16 h; DNA damage induced by 5-fluorouridine | AID 504467, 2011 | 330,000 tested, 2.3% active | Potency, µM (top dose mostly 46.1 µM), for the others: at the top dose activity change, negative = inhibition, most hits filed as inhibitors; note: potency is the fitted concentration of half-maximal effect; nearly all actives have a fitted effect of over 55% in size
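HEK293T cells expressing luciferase-tagged ELG1 (2,000/well) received 5-Fluorouridine plus compound or DMSO for 16 hr at 37 °C. Luciferase was read by ONE-Glo luminescence after 30 min at room temperature.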
IL1B secr inh: qHTS for Inhibitors of Inflammasome Signaling: IL-1-beta AlphaLISA Primary Screen | THP-1 LPS/ATP IL-1B secretion, AlphaLISA, 16 h; active compounds read low | 360,000 tested, 4.7% active | activity change, % at 57.5 µM; in the data active = activity change below about -50%; inconclusive = mostly about -30% to -49%
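THP-1 cells pretreated 1 hr with compounds (up to 57.5 uM final), then stimulated with LPS (250 ng/mL final) plus ATP (1.25 mM final); secreted IL-1B measured by AlphaLISA after 16 hr, decreased signal indicating inhibition.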
Gal4-VP16 FLuc: VP16 counterscreen qHTS for inhibitors of ROR gamma transcriptional activity. Potency, µM (highest dose often 53.6 µM), inactives show at the top dose activity, negative = inhibition, usual class: inhibitors. 310,000 tested, 3.5% active. AID 2546, 2010. Drosophila S2 Gal4-VP16 UAS-luciferase, luminescence, 20 h;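 note: Gal4-VP16 expression switched on by copper sulfate through the metallothionein promoter; potency is the fitted concentration of half-maximal effect; nearly all actives have a fitted effect of over 50% in size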
RORgamma inh: qHTS for inhibitors of ROR gamma transcriptional activity. Nuclear receptor ROR-gamma (Mus musculus), P51450. Drosophila S2 Gal4-RORgamma UAS-luciferase reporter, 20 h. Potency, µM (series often up to 53.6 µM), for the others: at the highest dose activity change, negative = inhibition, most hits filed as inhibitors. 310,000 tested, 5.4% active. AID 2551, 2010; note: potency is the fitted concentration of half-maximal effect; nearly all actives have a fitted effect of over 60% in size
Target sequence (P51450 whole entry, looked up, the tested form may be a part): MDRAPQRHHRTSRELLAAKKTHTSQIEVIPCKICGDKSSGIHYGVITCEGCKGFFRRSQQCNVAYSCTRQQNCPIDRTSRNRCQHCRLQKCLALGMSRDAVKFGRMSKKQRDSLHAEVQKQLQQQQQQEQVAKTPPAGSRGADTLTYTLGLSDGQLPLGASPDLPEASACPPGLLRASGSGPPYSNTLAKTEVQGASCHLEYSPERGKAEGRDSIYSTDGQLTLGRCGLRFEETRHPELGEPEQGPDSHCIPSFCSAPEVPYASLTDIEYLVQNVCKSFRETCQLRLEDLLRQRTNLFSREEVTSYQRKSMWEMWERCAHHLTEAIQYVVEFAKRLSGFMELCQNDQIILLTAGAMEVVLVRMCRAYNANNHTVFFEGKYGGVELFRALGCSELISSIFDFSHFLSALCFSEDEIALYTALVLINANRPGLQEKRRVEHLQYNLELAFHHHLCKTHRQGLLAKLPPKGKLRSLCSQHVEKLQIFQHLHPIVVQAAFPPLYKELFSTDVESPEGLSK
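A Gal4/UAS one-hybrid system in insect cells: metallothionein-promoter Gal4–ROR gamma fusion plus Photinus luciferase reporter. Copper sulfate 700 uM final, 20 hr ambient incubation, luminescent detection after 10 min with reagent.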
DT40 TDP1 no CPT: qHTS for Inhibitors of human tyrosyl-DNA phosphodiesterase 1 (TDP1): qHTS in cells in absence of CPT; Potency, µM (titrated, usually from 46.2 µM), for the others: at the highest dose activity change, negative = growth inhibition, actives largely listed as inhibitors; AID 686978, 2013; 420,000 tested, 15% active; DT40 Tdp1-/- hTDP1 cells, no CPT, ATP luminescence, 48 h; note: potency is the fitted concentration of half-maximal effect; nearly all actives have a fitted effect of over 55% in size
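No-CPT arm: Tdp1-/-;hTDP1 DT40 cells (400/well) plus compounds, incubated ≥48 hr at 37 °C. Readout CellTiter-Glo luminescence.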
* = called active by the depositor; ? = inconclusive; · = not tested or not shown; [ ] = remark or other dose. A selection: hits, their analogues and other compounds. The true share with any hit is near 21%. Unless noted, calls come from the whole dose curve; as a rule, active = well fitted curve in the direction sought with a large enough effect; inconclusive = small, poorly fitted or top-dose-only effect, or another doubt; inactive = no such curve, though single readings can be large; an effect the other way counts as inactive or inconclusive. % is set by controls: 0 for no effect and ±100 for the full control effect.

SMILES	TDP1 cell CPT	ELG1 DNA repair	IL1B secr inh	Gal4-VP16 FLuc	RORgamma inh	DT40 TDP1 no CPT
COc1ccccc1NS(=O)(=O)c1cc(C(=O)NCc2ccco2)ccc1C	-8%	1%	-63*	9%	33%	-9%
COc1ccc(C(=O)NC(=S)N2CCCC2)cc1	-9%	3%	-14	-12%	-21%	1%
C/C(=N\NC(=O)c1ccco1)c1ccc(NC(=O)c2cccs2)cc1	-24%	8%	-20	-21%	?	?
CCOC(=O)C(=CNc1nc(-c2ccccc2)c(C(=O)Nc2ccc(-c3ccccc3)cc2)s1)C(=O)OCC	16µM*	23%	57	1%	7%	?
COC(=O)c1ccc(CN2CCC3(CCC(CNC(=O)c4ccco4)O3)CC2)cc1 (stereo unspecified)	-27%	·	·	·	·	-15%
Cc1cc(-c2n[nH]c(=S)n2/N=C/c2cccs2)n[nH]1	-12%	?	-27	?	-10%	-3%
Cc1nn2c(NC(C)C)c3c(nc2c1-c1ccccc1)CCC3	?	-15%	?	10%	3.5µM*	?
CCN(CC)CCNC(=O)Cn1cnc2sc(C)c(S(=O)(=O)N3CCN(c4ccccc4OC)CC3)c2c1=O	1%	-11%	-9	-12%	-18%	8%
N#Cc1ccc(CN2CC[C@@]3(CCCN(C(=O)c4cccc(F)c4)C3)C2)cc1	-1%	·	·	-4%	1%	?
Cc1cc(C)c2c(c1)NC(=O)C2(O)c1c[nH]c2ccccc12 (stereo unspecified)	-11%	·	·	·	·	-2%
CC1CCCC(NC(=O)CN2CCN(S(=O)(=O)c3ccc(Br)s3)CC2)C1C (stereo unspecified)	?	-13%	?	·	·	18µM*
COc1ccc(Cl)cc1-c1cc(C(=O)NCc2ccccc2)[nH]n1	16µM*	·	-11	·	·	21µM*
COc1ccc(NC(=O)c2ccc3c(=O)n4nc(Nc5ccccc5C)sc4nc3c2)cc1Cl	7.3µM*	·	·	·	·	5.8µM*
CCN(CC)S(=O)(=O)c1cc(-c2nn(C)c(=O)c3ccccc23)ccc1C	23µM*	12%	38	8%	-6%	16µM*
CC(C)(C)C(=O)CSc1nc2c(c(-c3cccs3)c1C#N)CCC2	?	-1%	15	4%	?	23µM*
Cc1ccc(S(=O)(=O)N2C[C@H]3[C@H]4C(=O)N(c5ccccc5)C(=O)[C@H]4C[C@H](OC(=O)NCc4ccccc4F)[C@@]3(O)C2)cc1	1%	·	15	·	·	-29%
NC(Cc1ccc(Cl)cc1)c1csc(NC(=O)NCC2CCCCC2)n1 (stereo unspecified)	10µM*	·	0	·	·	8.2µM*
CCc1nnc(NC(=O)CSc2nnc3c(C)cc4c(C)ccc(C)c4n23)s1	3.7µM*	-7%	30	-2%	35%	4.6µM*
O=c1[nH]c(Nc2ccccc2)cc2cc(Br)ccc12	?	·	36	·	·	18µM*
C#CCCCO/N=C1/C[C@@H](O)[C@@H](O)[C@@H]2[C@@H]3C(=O)N([C@@H](C)c4ccccc4)C(=O)[C@H]3CC[C@H]12	·	·	·	-7%[10 µM]	4%[10 µM]	·
